# p53null 39C tox: selectivity test: cytotoxicity in p53 null cells, nonpermissive temperature; 55,000 compounds, 0.97% hits; Potency, µM (doses to about 46.1 µM), inactives show at the highest dose activity, negative = cell killing, hits mostly cytotoxic; H1299 p53-null (neo) cells, 39C, ATPlite viability, 24 h;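 also: potency is read from the fitted curve at half-maximal effect; 0% = DMSO only and -100% = full killing by 100 µM tamoxifen; nearly all actives have a fitted effect of over 50% in size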
#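 Luminescent ATP signal reported cell survival after H1299 lines (neo, p53 null; or p53 A138V) received up to 46 uM compound and 24 hr incubation at 39C.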
# OvCa metastasis: inhibitors of ovarian cancer cell adhesion and invasion in omental model; Potency, µM (highest dose often 45.8 µM), for inactives: top-dose activity change, negative = inhibition, most hits filed as inhibitors; 46,000 compounds, 0.1% hits; SKOV3ip1-GFP adhesion/invasion on 3D omental model, fluorescence;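 also: potency is read from the fitted curve at half-maximal effect; plate controls were DMSO wells for no effect and tomatine positive control wells for full effect; nearly all actives have a fitted effect of over 65% in size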
#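 Adhesion/invasion was scored as fixed GFP-labeled SKOV3ip1 cell counts (488/509 nm), normalized to DMSO and tomatine controls. Cancer cells in serum-free medium, with four compound doses (0.36-46 umol/L), sat 2 hr at RT then 16 hr at 37 C on a 48 hr fibroblast/mesothelial/ECM culture.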
# p53null 32C tox: selectivity test: cytotoxicity in p53 null cells, permissive temperature | 55,000 compounds, 0.62% hits | AID 903 | H1299-neo p53 null cells, ATP luminescence, 24 h, 32C | Potency, µM (series often up to 46.1 µM), for the others: at the top dose activity change, negative = cytotoxicity, most hits filed as cytotoxic;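 also: potency is read from the fitted curve at half-maximal effect; 0% = DMSO only and -100% = full killing by 100 µM tamoxifen; nearly all actives have a fitted effect of over 55% in size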
#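 ATP-content luminescence in p53-null H1299-neo cells after 24 h compound exposure (up to 46 uM) at 32C permissive temperature; 0% and 100% killing set by DMSO and 100 uM tamoxifen; Hill-equation AC50.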
# PMP22 txn prim: modulates PMP22 transcription in S16 Schwann cells; S16 Pmp22-F2sN Schwann cells, FLuc/NLuc coincidence luminescence, 24 h; Potency, µM (highest dose often 57.5 µM), for the others: at the top dose activity change, negative = inhibition, actives largely listed as inhibitors; 43,000 compounds, 2% hits; AID 1508649; active = clear falling dose curves in both reporters; inconclusive = both reporters move, but less clearly or upward; inactive = either reporter flat; the % is the NLuc reporter signal; also: potency is read from the fitted curve at half-maximal effect; % is scaled to controls: 0 for no effect and ±100 for the full control effect
#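 Reporter cells (S16 Pmp22-F2sN, 500–1,000 per well) exposed to compounds for 24 h, 37C, 5% CO2; lysis with FLuc read after 10 min, then Stop&Glo and NLuc read after 10 min.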
# S16 F2sN tox: cytotoxicity in S16 Pmp22-F2sN Schwann cells; S16 Pmp22-F2sN Schwann cells viability, CellTiter-Glo, 24 h; Potency, µM (top dose mostly 57.5 µM), for inactives: at the top dose activity change, negative = cytotoxicity, hits mostly cytotoxic; 43,000 compounds, 0.48% hits; also: potency is read from the fitted curve at half-maximal effect; % is scaled to controls: 0 for no effect and ±100 for the full control effect; nearly all actives have a fitted effect of over 65% in size
#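 Used to flag compounds lowering reporter output through toxicity, this quantitative HTS measures ATP-based CellTiter-Glo luminescence in S16 Pmp22-F2sN Schwann cells after 24 h compound exposure at 37C.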
# mTORC1 inh: reduces mTORC1 signaling in Tsc2 and p53 null MEF cells; Tsc2-/- p53-/- MEF, phospho-rpS6 immunofluorescence/PI, 24 h; Potency, µM (series often up to 38.3 µM), without a hit: at the top dose activity change, negative = inhibition, actives largely listed as inhibitors; 44,000 compounds, 0.78% hits;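 also: potency is read from the fitted curve at half-maximal effect; plate controls were DMSO for no effect and rapamycin for full effect; nearly all actives have a fitted effect of over 50% in size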
#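 Immunofluorescence of rpS6 phosphorylation in Tsc2-/-, p53-/- MEFs after 24 h compound exposure, normalized to propidium iodide signal. Activity is expressed as % positive cells, thresholded with 7.5 nM rapamycin.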
# NLuc sat counter: NanoLuc enzyme inhibition artifact for PMP22 screen; 690 compounds, 4% hits; Secreted NLuc enzyme (filtered S16 cell medium), Nano-Glo luminescence; AID 1508638; shares compounds with PMP22 txn prim; Potency, µM (highest dose often 57.5 µM), for inactives: top-dose activity change, negative = inhibition, actives largely listed as inhibitors; also: potency is read from the fitted curve at half-maximal effect; % is scaled to controls: 0 for no effect and ±100 for the full control effect
# NLuc Km ctr: counter-screen for PMP22 expression modulators: NanoLuc inhibition at Km; shares compounds with PMP22 txn prim; secreted NLuc enzyme, coelenterazine luminescence, Km conditions; Potency, µM (top dose mostly 57.5 µM), for inactives: top-dose activity change, negative = inhibition, hits mostly inhibitors; 690 compounds, 5% hits; AID 1508639; also: potency is read from the fitted curve at half-maximal effect; % is scaled to controls: 0 for no effect and ±100 for the full control effect
# FLuc counter: counter-screen for PMP22 expression modulators: firefly luciferase inhibition; shares compounds with PMP22 txn prim; purified P. pyralis FLuc, luminescence, 10 min; Potency, µM (series often up to 57.5 µM), for inactives: at the top dose activity, negative = inhibition, most hits filed as inhibitors; 690 tested, under 10 active; also: % of control where 0% means no effect
# Target sequence (P08659 whole entry, looked up): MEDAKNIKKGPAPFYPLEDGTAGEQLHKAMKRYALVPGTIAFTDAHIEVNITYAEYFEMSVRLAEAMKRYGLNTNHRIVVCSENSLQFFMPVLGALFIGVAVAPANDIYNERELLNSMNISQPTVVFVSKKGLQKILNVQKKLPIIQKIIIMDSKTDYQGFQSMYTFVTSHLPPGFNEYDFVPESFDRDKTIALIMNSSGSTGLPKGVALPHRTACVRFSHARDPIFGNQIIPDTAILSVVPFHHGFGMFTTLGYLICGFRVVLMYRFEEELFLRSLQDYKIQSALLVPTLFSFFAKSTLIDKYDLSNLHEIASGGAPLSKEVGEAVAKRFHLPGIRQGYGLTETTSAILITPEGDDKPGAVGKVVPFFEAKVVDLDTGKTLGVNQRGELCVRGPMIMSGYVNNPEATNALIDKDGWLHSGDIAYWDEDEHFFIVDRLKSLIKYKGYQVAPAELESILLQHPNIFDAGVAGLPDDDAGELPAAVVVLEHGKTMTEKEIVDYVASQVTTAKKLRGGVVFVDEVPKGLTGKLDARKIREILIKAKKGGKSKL
# S16 viab conf: confirmation of cytotoxicity in S16 Pmp22-F2sN Schwann cells (luciferase reporters placed in the Pmp22 gene). Potency, µM (top dose mostly 57.5 µM), for the others: at the highest dose activity change, negative = viability loss, actives largely listed as cytotoxic. shares compounds with PMP22 txn prim. S16 Schwann cells viability, CellTiter-Glo ATP luminescence, 24 h. 690 compounds, 7% hits; also: potency is read from the fitted curve at half-maximal effect; % is scaled to controls: 0 for no effect and ±100 for the full control effect
# PMP22 txn cnf: confirmation of modulators of PMP22 gene transcription in S16 cells. shares compounds with PMP22 txn prim. S16 Schwann cells Pmp22-F2sN, dual luciferase, 24 h. Potency, µM (top dose mostly 57.5 µM), for inactives: at the highest dose activity change, negative = inhibition, most hits filed as inhibitors. 690 compounds, 22% hits; active = clear falling dose curves in both reporters; inconclusive = both reporters move, but less clearly or upward; inactive = either reporter flat; the % is the FLuc reporter signal; also: potency is read from the fitted curve at half-maximal effect
# * hit, by the source's call; i = inactive; ? = inconclusive; . = no result shown. The list is not random: actives were taken first. Their share in the collection is about 3.1%. Unless noted, calls follow the shape of the dose curve; as a rule, active = well fitted curve in the direction sought with a large enough effect; inconclusive = small, poorly fitted or top-dose-only effect, or another doubt; inactive = no such curve, though single readings can be large; an effect the other way counts as inactive or inconclusive.
SMILES,p53null 39C tox,OvCa metastasis,p53null 32C tox,PMP22 txn prim,S16 F2sN tox,mTORC1 inh,NLuc sat counter,NLuc Km ctr,FLuc counter,S16 viab conf,PMP22 txn cnf
Cc1ccc(-n2ncc3c(N(CCO)Cc4ccccc4)ncnc32)cc1,11.8%,9.0%,-24.2%,-5.2%,?,-15.7%,.,.,.,.,.
COc1cccc(NC(=O)CSc2ncc3c(n2)-c2ccc(Cl)cc2N(C)S3(=O)=O)c1,-0.8%,6.1%,2.5%,2.53µM*,-7.1%,0.4%,-6.4%,0.4%,-1.0%,-1.0%,?
Cc1ccc(SCC(=O)Nc2ccc3oc(-c4cccc(C)c4)nc3c2)cc1,-12.2%,i,-16.3%,0.1%,3.3%,-9.9%,.,.,.,.,.
COC(=O)c1c(C)oc2ccc(N(C(=O)c3ccncc3)S(=O)(=O)c3c(C)cc(C)cc3C)cc12,2.6%,-3.5%,16.3%,3.77µM*,-11.5%,-15.6%,-8.3%,6.1%,10.7%,-7.0%,?
CCOc1ccc(CCNc2nc3ccccc3n3c(C)nnc23)cc1OCC,-7.0%,-14.7%,7.8%,?,-2.7%,-7.7%,?,?,0.6%,0.3%,?
Cc1ccc2nc(-c3ccc(NC(=O)c4ccccc4S(C)(=O)=O)cc3)sc2c1,22.4%,i,-3.0%,?,17.6%,3.3%,.,.,.,.,.
O=C1C2=C(Nc3ccccc3SC2c2ccc(Cl)c(Cl)c2)c2ccccc21 (stereo not given),41.7%,-24.9%,37.0%,?,?,-7.9%,.,.,.,.,.
Cc1ccc(C)c(NS(=O)(=O)c2cc3c4c(c2)C(C)C(=O)N4CCC3)c1 (stereo not given),?,i,-9.3%,12.6%,-16.2%,0.0%,.,.,.,.,.
COc1ccc(-n2c(=O)c3sc4ccccc4c3n(CC(=O)N3CCCC3)c2=O)cc1,-4.5%,i,-1.2%,-1.7%,11.1%,0.5%,.,.,.,.,.
CCOC(=O)c1sc2ccccc2c1S(=O)(=O)N1CCN(c2cccc(OC)c2)CC1,7.3%,?,9.8%,6.26µM*,?,?,-13.8%,-1.0%,5.6%,0.0%,-28.8%
Cc1ccccc1OCCn1c(CCNC(=O)C(C)C)nc2ccccc21,7.8%,.,.,.,.,.,.,.,.,.,.
COc1ccc(NC(=O)c2c(NCc3ccc(C)o3)sc3c2CCCCC3)c(OC)c1,24.6%,-10.2%,25.4%,14.1µM*,-25.0%,?,?,?,-23.2%,6.9%,?
COc1ccc(C2CC(=O)N(CC(=O)Nc3cccc(C)c3C)c3ccccc3S2)cc1OC (stereo not given),-0.8%,4.8%,8.3%,11.9µM*,-5.7%,-6.7%,?,?,2.2%,-16.1%,-37.9%
COc1ccc(Cl)cc1NC(=O)CSc1nc2ccccc2nc1N1CCCCC1,-9.0%,3.8%,-6.9%,12.7µM*,8.4%,-1.5%,-8.7%,8.9%,-3.8%,-9.3%,-33.4%
CCOc1cc(C2c3c(-c4ccccc4O)n[nH]c3C(=O)N2CCc2ccccc2)ccc1O (stereo not given),42.3%,-10.1%,51.9%,?,-23.6%,6.2%,.,.,.,.,.
COc1ccc(C(C)=O)cc1CSc1nc(Nc2ccc(F)c(F)c2)c2ccccc2n1,-4.5%,0.5%,10.9%,17.8µM*,-17.5%,-1.2%,?,?,-1.2%,0.0%,?
Cc1ccc(NC(=O)N2CCN(c3ccc(Cl)c(Cl)c3)CC2)cc1,?,-3.5%,5.1%,?,-29.7%,-19.7%,.,.,.,.,.
Cc1cccn2c(=O)c3cc(C#N)c(=O)n(-c4nnc(SCc5ccc(F)cc5)s4)c3nc12,-23.6%,2.1%,-13.6%,10µM*,?,-4.7%,-6.9%,-1.5%,11.5%,8.3%,-28.4%
CCN(CC)CCCCNc1nc2cc(Cl)c(Cl)cc2nc1-c1ccc(-c2cccs2)s1,.,-13.2%,.,.,.,.,.,.,.,.,.
Cc1ccc(C)c(N2CCN(C(=O)C3CCCN(S(=O)(=O)c4ccc5c(c4)oc(=O)n5C)C3)CC2)c1 (stereo not given),14.5%,i,?,15.2µM*,-15.1%,4.6%,-9.6%,5.5%,2.7%,-15.3%,?
O=C(Cc1ccc(Cl)cc1)Nc1ccc2nn(-c3ccccc3)nc2c1,-3.1%,2.8%,-3.5%,?,20.0%,-4.8%,.,.,.,.,.
O=C(CCS(=O)(=O)c1nc(-c2ccc3c(c2)OCO3)cc(C(F)(F)F)n1)Nc1ccc(F)c(Cl)c1,?,?,?,13.4µM*,?,-3.9%,-14.7%,?,-7.5%,-15.8%,?
O=C(NCc1ccccc1)c1cccc(Nc2nc3ccccc3n3nnnc23)c1,-12.8%,6.5%,-5.1%,12.7µM*,?,-3.0%,-1.5%,1.8%,7.3%,21.7µM*,13.7µM*
COc1cc(C2c3c(-c4cc(C)ccc4O)n[nH]c3C(=O)N2Cc2ccco2)cc(OC)c1OC (stereo not given),5.5%,3.9%,25.9%,-12.1%,18.8%,8.2%,.,.,.,.,.
COc1ccc(N2CCN(c3ncnc4c3cnn4C)CC2)cc1,2.2%,1.5%,4.8%,?,-19.2%,7.8%,.,.,.,.,.

# Screening data as filed in PubChem.
